Experimental findings from the supplement of paper PMC6555819 are described below.

Holding throughout (experiment): PBM binding z-score (relative to random genomic background probes); higher = stronger binding; sequences stand for … in GC…GCGATTGACAGCGTAGAATGAAGG
Assay [1] has as its system FXR:RXRa (NR concentration 270 nM, RXRa partner concentration 90 nM). An outline of the steps: (§1)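 The probes on custom Agilent 4×180K protein-binding microarrays were double-stranded, with 34-nt variable regions bearing direct-repeat seeds, single-nucleotide variants, half-site ablations and random human genomic background sequences. Incubation lasted 1 h with ligand-free nuclear receptor dimers in PBS pH 7.4, 2% milk, 0.02% Triton X-100, 1 mM DTT, 0.2 mg/mL BSA and 0.4 mg/ml salmon testes DNA. Antibodies against each partner (one per run) detected bound dimers, and fluorescence scans were regression-normalized. Binding z-scores take the random background probes as reference.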

Assay [2] has as its system LXRa:RXRa (NR concentration 270 nM, RXRa partner concentration 90 nM). A digest of the protocol:
as §1

In assay [3] the test system is LXRa homodimer (NR concentration 270 nM). An outline of the steps: as §1
Assay [4] deals with LXRb:RXRa (NR concentration 270 nM, RXRa partner concentration 90 nM). A digest of the protocol: as §1
Assay [5] relates to LXRb homodimer (NR concentration 270 nM). A digest of the protocol:
as §1

The subject of assay [6] is PPARa:RXRa (NR concentration 270 nM, RXRa partner concentration 90 nM). A digest of the protocol:
as §1

The subject of assay [7] is PPARg:RXRa (NR concentration 180 nM, RXRa partner concentration 90 nM). A digest of the protocol:
as §1

Assay [8] deals with PPARg:RXRa 270nM:90nM, anti-RXR (NR concentration 270 nM, RXRa partner concentration 90 nM). An outline of the steps: as §1
For assay [9], the system named is PPARg:RXRa 30nM:10nM, anti-RXR (NR concentration 30 nM, RXRa partner concentration 10 nM). A digest of the protocol: as §1
The subject of assay [10] is PPARg:RXRa 90nM:30nM, anti-RXR (NR concentration 90 nM, RXRa partner concentration 30 nM). A digest of the protocol: as §1
Assay [11] relates to PPARg:RXRa DBDmut IVT, anti-RXR (DBD mutation: RXRa K156A/R161A, NR concentration 270 nM, RXRa partner concentration 90 nM). An outline of the steps:
as §1

Assay [12] has as its system PPARg:RXRa IVT, anti-PPARg (NR concentration 270 nM, RXRa partner concentration 90 nM). A digest of the protocol: as §1
Assay [13] deals with PPARg DBDmut:RXRa IVT, anti-PPARg (DBD mutation: PPARg1 K132A/R137A, NR concentration 270 nM, RXRa partner concentration 90 nM). A digest of the protocol:
as §1

Assay [14] concerns PPARg DBDmut IVT, anti-PPARg (DBD mutation: PPARg1 K132A/R137A, NR concentration 270 nM). An outline of the steps:
as §1

Assay [15] concerns PPARg homodimer (NR concentration 180 nM). A digest of the protocol:
as §1

For assay [16], the system named is PXR:RXRa (NR concentration 270 nM, RXRa partner concentration 90 nM). An outline of the steps:
as §1

The test system of assay [17] is PXR homodimer (NR concentration 270 nM). A digest of the protocol:
as §1

Assay [18] has as its system RARa:RXR (NR concentration 270 nM, RXRa partner concentration 90 nM). A digest of the protocol:
as §1

The test system of assay [19] is RARa homodimer (NR concentration 270 nM). A digest of the protocol:
as §1

The test system of assay [20] is RARb:RXRa (NR concentration 270 nM, RXRa partner concentration 90 nM). A digest of the protocol: as §1

Turning to ACAGACAGGTGATGAAGGTAACTCATGCTATCAT, the PBM binding z-score in assay [1] was -0.264; in [2], -0.284; in assay [3], 0.081; in assay [4], -0.0857; in assay [5] it was -0.304; in assay [6], 0.0179. Moreover, the PBM binding z-score in assay [7] is 0.862; in assay [8] it was -0.0647; in assay [9], 0.121; in assay [10], -0.0244; in [11] it was 0.199; in [12], 0.711. For the same sequence, the PBM binding z-score in assay [13] was -0.0414; in [14], -0.123; in [15], -0.0711; in assay [16], -0.216; in [17], -0.133; in assay [18], -0.118. Besides, the PBM binding z-score was determined as 0.279 in [19] and 0.221 in assay [20].
For ACTAATAGTTGAGACGAGGGCAACCGATAGGTTG, the PBM binding z-score in assay [1] is 0.996; in assay [2], 0.527; in assay [3], -0.147; in assay [4], 0.288; in assay [5], 0.0115; in assay [6], 0.669. The PBM binding z-score in assay [7] was 0.841; in assay [8] it was -0.0729; in assay [9], 0.0984; in assay [10], 0.103; in [11], -0.206; in assay [12] it was 0.29. Further, the PBM binding z-score in assay [13] was -0.296; in [14], 0.434; in assay [15] it was -0.0381; in assay [16] it was 2.33; in assay [17] it was 0.121; in assay [18], 1.08. In addition, the figures for the PBM binding z-score in assay [19] and in [20] were -0.0731 and 1.34, respectively.
Take CCTTACGGGGCACTCCAGGTTATAGCATCGGAGT: the PBM binding z-score in [1] is 0.717; in [2], 5.05; in assay [3], 0.548; in assay [4], 1.13; in [5], -0.636; in assay [6], 0.679. Further, the PBM binding z-score in assay [7] was 0.305; in [8], 0.0783; in assay [9], -0.441; in assay [10] it was -0.274; in assay [11], 0.818; in [12], 0.578. Moreover, the PBM binding z-score in assay [13] was -0.912; in assay [14] it was -1.1; in assay [15] it was 0.148; in [16], 0.683; in [17], -0.195; in assay [18], 0.828. The figures for the PBM binding z-score in assay [19] and in [20] were -0.55 and 1.05, respectively.
In the case of CGTCCAAGGTCAATGCTAGGTCAGTGAGAGCATT, the PBM binding z-score in [1] came to 6.44; in [2], 5.68; in [3], 2.93; in assay [4], 4.16; in assay [5] it was 0.966; in assay [6], 5.13. Further, the PBM binding z-score stood at 4.1 in [7]; 4.72 in assay [8]; 2.14 in assay [9]; 3.48 in [10]; 3.49 in assay [11]; 4.04 in [12]. Moreover, the PBM binding z-score is 0.572 in assay [13]; -0.0566 in assay [14]; 6.21 in assay [15]; 5.05 in [16]; 2.93 in assay [17]; 6.05 in assay [18]. The PBM binding z-score in assay [19] came out at 1.51; in [20], 5.23.
Take CCTCGGAGGACAGTAGGTCAGAGCTGTCCGCTTT: the PBM binding z-score was 0.394 in assay [1]; 0.75 in assay [2]; -0.0267 in assay [3]; -0.0579 in assay [4]; -0.769 in assay [5]; 1.64 in assay [6]. In addition, the PBM binding z-score in assay [7] was 0.253; in [8] it was 1.47; in [9], -0.726; in [10], 0.521; in assay [11] it was 2.48; in [12], 3.2. In addition, the PBM binding z-score in assay [13] is -0.95; in [14], -1.78; in [15] it was 0.409; in assay [16], 0.0704; in assay [17] it was -0.598; in [18], 0.582. The PBM binding z-score in assay [19] amounted to 0.337; in assay [20], 1.97.
With TTACCAAGGTGAAGGTCGTAGATCCCTCTGTAGA, the PBM binding z-score is 0.719 in assay [1]; 0.647 in assay [2]; -0.474 in [3]; 0.573 in assay [4]; -0.742 in [5]; 2.43 in assay [6]. In addition, the PBM binding z-score turned out to be 3.49 in assay [7]; 3.86 in assay [8]; 2.16 in [9]; 3.43 in assay [10]; 1.02 in [11]; 3.32 in [12]. Besides, the PBM binding z-score in assay [13] was -0.72; in assay [14] it was -0.483; in assay [15], -0.867; in [16], 0.858; in assay [17], -0.255; in [18], 1.4. Besides, the figures for the PBM binding z-score in assay [19] and in assay [20] were -0.36 and 2.01, respectively.
Regarding CCTTACCGGTCACTCCAGGTTATAGCATCGGAGT, the PBM binding z-score in [1] worked out at 2.6; in [2] it was 6.15; in assay [3], 4.71; in assay [4], 2.67; in [5], 1.65; in [6] it was 1.3. Moreover, the PBM binding z-score worked out at 0.603 in assay [7]; 0.901 in assay [8]; 0.0814 in assay [9]; 0.653 in [10]; 1.13 in assay [11]; 1.44 in assay [12]. Also, the PBM binding z-score in assay [13] is -0.00194; in [14], -0.042; in assay [15], 1.6; in assay [16], 1.94; in assay [17], 1.24; in assay [18] it was 1.37. The PBM binding z-score turned out to be 1.2 in assay [19] and 2.9 in [20].
